From PubChem BioAssay (Tox21)
Results filed as inconclusive are left out. Activity calls are given as the source filed them. Unless noted, the call rests on the fitted dose curve; in most records, active means well fitted curve in the direction sought with a large enough effect in the repeat runs; inconclusive means weak or mixed curves; inactive means no such curve, though single readings can be large; an effect the other way counts as inactive or inconclusive.

Assays:
[1] = qHTS assay for small molecule agonists of the p53 signaling pathway (AID 651631; calls by dose curve; further: nearly all actives have a fitted effect of over 15% in size; further: potency means the concentration at half of the fitted maximal effect)
Outline: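 Read-out is beta-lactamase FRET fluorescence measured 2 h after substrate addition at room temperature, in HCT-116 cells with a p53 response element-driven reporter exposed to compounds for 16 h at 37 °C.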

[2] = qHTS assay for small molecules that induce genotoxicity in human embryonic kidney cells expressing luciferase-tagged ATAD5 (AID 651632); further: nearly all actives have a fitted effect of over 15% in size
Outline: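 ATAD5-luc HEK293T, 2,000 cells/well; cpd or DMSO pin-transferred; 16 hr, 37C/5% CO2; Amplite 30 min RT; luminescence.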

[3] = qHTS assay for small molecule agonists of the p53 signaling pathway - cell viability (AID 651633; calls by dose curve;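 further: p53RE-bla HCT reporter cells with a stable beta-lactamase p53 reporter; series mostly up to about 83 µM; nearly all actives have a fitted effect of over 30% in size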)
Outline: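 p53RE-bla cells, seeded at 4,000 per well and rested 5 h at 37 C/5% CO2, received compounds in DMSO for 16 h at 37 C. CellTiter-Glo was then added, and luminescence was read after 30 min at room temperature to gauge cytotoxicity.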

[4] = qHTS assay for small molecules that induce genotoxicity in human embryonic kidney cells expressing luciferase-tagged ATAD5 - cell viability (AID 651634; calls by dose curve; further: nearly all actives have a fitted effect of over 25% in size; further: potency means the concentration at half of the fitted maximal effect)
Outline: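 Fluorescence from CellTiter-Fluor, reporting protease activity within live cells, served as the viability read-out. HEK293T cells carrying luciferase-tagged ATAD5 had been treated with compound for 15.5 hr at 37C.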

[5] = qHTS assay for small molecule disruptors of the mitochondrial membrane potential - cell viability (AID 720634; calls by dose curve;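 further: human HepG2 liver cancer cells; series mostly up to about 83 µM; nearly all actives have a fitted effect of over 20% in size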)
Outline: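 Cells: HepG2, 2,000/well, attached overnight. Compound 1 hr, 37 C/5% CO2. +m-MPI dye, +CellTiter-Glo 30 min RT. Readout: luminescence (ATP).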

[6] = qHTS assay for small molecule disruptors of the mitochondrial membrane potential (AID 720635); further: potency means the concentration at half of the fitted maximal effect
Outline: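 HepG2 cells (2,000/well) attached overnight at 37C, then took compound for 1 hr at 37C, 5% CO2. Mito-MPS dye was added for 30 min; fluorescence was read at 490/535 nm (monomers) and 540/590 nm (aggregates).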

[7] = qHTS assay to test for compound auto fluorescence at 590 nm (red) in HepG2 cells (AID 720674)
Outline: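 Intrinsic compound fluorescence in the red window (Ex/Em 540/590 nm) is measured in attached HepG2 cells exposed for 1 hr, DMSO vehicle as baseline, benchmarked to Rose Bengal sodium.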

[8] = qHTS assay to test for compound auto fluorescence at 535 nm (green) in HepG2 cells (AID 720675)
[9] = qHTS assay to test for compound auto fluorescence at 460 nm (blue) in HEK293 cells (AID 720678)
Outline: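 Cells were seeded and left to adhere for 4-5 hr at 37C. Compounds were then pin-transferred. After an overnight incubation at 37C under 5% CO2, intrinsic fluorescence at 405/460 nm was measured and referenced to triamterene.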

[10] = qHTS assay to test for compound auto fluorescence at 590 nm (red) in HEK293 cells (AID 720679)
Outline: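 Each well held 2,000 HEK293 cells in medium containing 10% dialyzed FBS. Following 4-5 hr attachment at 37C, 23 nL test compound or DMSO was added; plates sat overnight, and red fluorescence (540/590nm) was recorded.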
On the % scale 0 is the no-effect control and ±100 the full control effect.

Cc1coc2c1CCC(C)C2 (stereo not given)
active: Potency [6] 25.1 µM
inactive: Potency [1] | Potency [2] | Potency [3] | Potency [4] | Potency [5] | outcome [7] | outcome [8] | outcome [9] | outcome [10]

CCS(=O)(=O)C(C)(C)S(=O)(=O)CC
inactive: Potency [1] | Potency [2] | Potency [3] | Potency [4] | Potency [5] | Potency [6] | outcome [7] | outcome [8] | outcome [9] | outcome [10]

CCC(Cl)[N+](=O)[O-] (stereo not given)
inactive: Potency [1] | Potency [2] | Potency [3] | Potency [4] | Potency [5] | Potency [6] | outcome [7] | outcome [8] | outcome [9] | outcome [10]

CC1(C)CON(Cc2ccccc2Cl)C1=O
inactive: Potency [1] | Potency [2] | Potency [3] | Potency [4] | Potency [5] | Potency [6] | outcome [7] | outcome [8] | outcome [9] | outcome [10]

CCC/C(=N\OCC)C1=C(O)CC(CC(C)SCC)CC1=O (stereo not given)
inactive: Potency [1] | Potency [2] | Potency [3] | Potency [4] | Potency [5] | Potency [6] | outcome [7] | outcome [8] | outcome [9] | outcome [10]

NC(=O)O
inactive: Potency [1] | Potency [2] | Potency [3] | Potency [4] | Potency [5] | Potency [6] | outcome [7] | outcome [8] | outcome [9] | outcome [10]

OC(c1ccc(F)cc1)(c1cncnc1)c1ccccc1Cl (stereo not given)
inactive: Potency [1] | Potency [2] | Potency [3] | Potency [4] | Potency [5] | Potency [6] | outcome [7] | outcome [8] | outcome [9] | outcome [10]

CN1C[C@@H](NS(=O)(=O)N(C)C)C[C@@H]2c3cccc4c3c(cn4C)C[C@H]21
inactive: Potency [1] | Potency [2] | Potency [3] | Potency [4] | Potency [5] | Potency [6] | outcome [7] | outcome [8] | outcome [9] | outcome [10]

BrCCCCCCBr
inactive: Potency [1] | Potency [2] | Potency [3] | Potency [4] | Potency [5] | Potency [6] | outcome [7] | outcome [8] | outcome [9] | outcome [10]

CC1CCC(=O)O1 (stereo not given)
inactive: Potency [1] | Potency [2] | Potency [3] | Potency [4] | Potency [5] | Potency [6] | outcome [7] | outcome [8] | outcome [9] | outcome [10]

[Cl][Sn]([Cl])([Cl])[Cl]
inactive: Potency [1] | Potency [2] | Potency [3] | Potency [4] | Potency [5] | Potency [6] | outcome [7] | outcome [8] | outcome [9] | outcome [10]

O=NN1CCCCC1
inactive: Potency [1] | Potency [2] | Potency [3] | Potency [4] | Potency [5] | Potency [6] | outcome [7] | outcome [8] | outcome [9] | outcome [10]

CC(=O)Nc1cc([As](=O)(O)O)ccc1O
inactive: Potency [1] | Potency [2] | Potency [3] | Potency [4] | Potency [5] | Potency [6] | outcome [7] | outcome [8] | outcome [9] | outcome [10]

CC(=O)[C@H]1CC[C@H]2[C@@H]3CC[C@H]4C[C@H](O)CC[C@]4(C)[C@H]3C(=O)C[C@]12C
inactive: Potency [1] | Potency [2] | Potency [3] | Potency [4] | Potency [5] | Potency [6] | outcome [7] | outcome [8] | outcome [9] | outcome [10]

CCCCC(=O)Cl
inactive: Potency [1] | Potency [2] | Potency [3] | Potency [4] | Potency [5] | Potency [6] | outcome [7] | outcome [8] | outcome [9] | outcome [10]

C[N+](=O)[O-]
inactive: Potency [1] | Potency [2] | Potency [3] | Potency [4] | Potency [5] | Potency [6] | outcome [7] | outcome [8] | outcome [9] | outcome [10]

CCCCCCI
inactive: Potency [1] | Potency [2] | Potency [3] | Potency [4] | Potency [5] | Potency [6] | outcome [7] | outcome [8] | outcome [9] | outcome [10]

O=C(O)c1ccc2[nH]cc(CCCCN3CC=C(c4ccccc4)CC3)c2c1
inactive: Potency [1] | Potency [2] | Potency [3] | Potency [4] | Potency [5] | Potency [6] | outcome [7] | outcome [8] | outcome [9] | outcome [10]

O=C(CCCN1CCC(n2c(=O)[nH]c3ccccc32)CC1)c1ccc(F)cc1
inactive: Potency [1] | Potency [2] | Potency [3] | Potency [4] | Potency [5] | Potency [6] | fluorescence, relative to Rose Bengal [7] -0.608% [at 18.6 µM] | fluorescence, % of fluorescein control [8] 0.0365% [at 18.6 µM] | fluorescence, % of triamterene [9] 0.114% [at 18.6 µM] | fluorescence, % of fluorescent control [10] 0.426% [at 18.6 µM]

CCN(Cc1ccc(Cl)nc1)/C(=C/[N+](=O)[O-])NC
inactive: Potency [1] | Potency [2] | Potency [3] | Potency [4] | Potency [5] | Potency [6] | outcome [7] | outcome [8] | outcome [9] | outcome [10]

Nc1cc(Cl)ccc1O
active: Potency [1] 26.4 µM | Potency [4] 23.5 µM | Potency [6] 9.37 µM
inactive: Potency [2] | Potency [3] | Potency [5] | outcome [7] | outcome [8] | outcome [9] | outcome [10]

CCOP(=S)(OCC)Oc1nc(Cl)n(C(C)C)n1
inactive: Potency [1] | Potency [2] | Potency [3] | Potency [4] | Potency [5] | Potency [6] | outcome [7] | outcome [8] | outcome [9] | outcome [10]

NC(=O)c1cc([N+](=O)[O-])cc([N+](=O)[O-])c1
inactive: Potency [1] | Potency [2] | Potency [3] | Potency [4] | Potency [5] | Potency [6] | outcome [7] | outcome [8] | outcome [9] | outcome [10]

CCCCN(CCCCO)N=O
inactive: Potency [1] | Potency [2] | Potency [3] | Potency [4] | Potency [5] | Potency [6] | outcome [7] | outcome [8] | outcome [9] | outcome [10]

COC(=O)C(c1ccccc1)C1CCCCN1 (stereo not given)
inactive: Potency [1] | Potency [2] | Potency [3] | Potency [4] | Potency [5] | Potency [6] | outcome [7] | outcome [8] | outcome [9] | outcome [10]
